Wnt bcat act – Wnt/beta-catenin pathway activation; activation, % at 9.35 µM; 300,000 compounds, 1.2% hits; AID 743398; Wnt/beta-catenin reporter cell assay, activator, plate reader; in the data active = activation above about 30%, passing the limit was not always enough; inconclusive = no clear call, values can overlap the other calls
PAX8 inh HTS – PAX8 transcriptional activity inhibition; AID 652154; inhibition, % at 12.6 µM; 360,000 compounds, 1.2% hits; RMG-I TPO-luciferase reporter, SteadyGlo, 24 h;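 active = mean replicate inhibition at least 60% with every replicate also reaching 60%; inconclusive = only one of the two criteria is met; inactive = mean below 60% and not all replicates reaching 60%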;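 note: luciferase light reporting Pax8 driven TPO promoter activity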
esBAF inh – inhibitors of esBAF chromatin remodeling in mouse ES cells; Bmi1-luciferase knock-in reporter, 24 h; 100% = twice the neutral-well signal; reporter increase, % at 12.5 µM; 350,000 compounds, 2% hits; in the data active = activation above about 40%; inconclusive = no clear call, values can overlap the other calls;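 note: a rise in the Bmi1 reporter signal indicates esBAF inhibition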
EWS-Fli block – blocks EWS/Fli oncoprotein-driven transcription; 350,000 compounds, 0.67% hits; inhibition, % at 12.6 µM; A673 NR0B1-luciferase reporter, viability-normalised;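 active = mean inhibition of at least 50% after viability correction, with every replicate also passing that limit; inconclusive = mean reaches 50% but only one of two replicates passes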;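 note: firefly luciferase signal divided by Alamar Blue viability fluorescence both relative to DMSO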
MITF act – increases MITF-driven TRPM1 promoter luciferase signal; SK-MEL-5 TRPM1-promoter luciferase, 24 h; % of positive control, neutral wells = 0; activation, % at 12.5 µM; 300,000 compounds, 0.75% hits;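 active = mean activation of at least 80% with every replicate also reaching 80%; inconclusive = mean reaches 80% but some replicate falls short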
MITF TRPM1 inh – inhibitors of MITF-driven TRPM1 promoter in melanoma cells | SK-MEL-5 TRPM1 promoter luciferase, 24 h | inhibition, % at 12.5 µM | 330,000 compounds, 0.83% hits;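 active = mean inhibition across replicates of 60% or more, whatever share of single replicates reaches that level; inconclusive = some that reach 60%, reason not given; inactive = mean inhibition across replicates below 60%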
Numbers stand for hits; ! = not confirmed by another sample. Hits are enriched below; roughly 4% of the tested compounds scored in any of these assays.

For N=c1n(Cc2ccccc2)c2ccccc2n1CC(O)COc1ccc(Cl)cc1Cl (stereo not drawn) the results were Wnt bcat act inactive, PAX8 inh HTS 93.4, EWS-Fli block 61.5, MITF act inactive and MITF TRPM1 inh 98.3.
Screening Cc1cc(/C=C2\SC(=S)N(C)C2=O)c(C)n1-c1ccc(O)cc1 returned Wnt bcat act inactive, PAX8 inh HTS inactive, EWS-Fli block 74.7, MITF act inactive and MITF TRPM1 inh 75.9.
`CCCCN1C(=O)C(=O)N(c2ccccc2)C1=S` gave Wnt bcat act inactive, PAX8 inh HTS inactive, EWS-Fli block inactive, MITF act 121.9 and MITF TRPM1 inh inactive.
Screening CC(Sc1nc2ccccc2s1)C(=O)NCc1ccc2c(c1)OCO2 (stereo not drawn) returned Wnt bcat act inactive, PAX8 inh HTS inactive, esBAF inh 52, EWS-Fli block inactive, MITF act inactive and MITF TRPM1 inh inactive.
For COc1ccccc1C(=O)NCCOc1ccc(C(C)(C)C)cc1 the results were Wnt bcat act inactive, PAX8 inh HTS inactive, esBAF inh inactive, EWS-Fli block inactive and MITF TRPM1 inh inactive.
CCOC(=O)c1ccccc1NC(=O)/C=C/C(=O)O was read as Wnt bcat act inactive, PAX8 inh HTS inactive, EWS-Fli block inactive, MITF act inactive and MITF TRPM1 inh inactive.
C[C@@H]1CN([C@@H](C)CO)C(=O)c2cc(NC(=O)c3ccncc3)ccc2O[C@@H](C)CCCCO[C@H]1CN(C)S(C)(=O)=O was read as PAX8 inh HTS inactive, esBAF inh inactive and EWS-Fli block inactive.
O=C(Nc1ccccc1C(=O)NCc1ccco1)Nc1cccc2ccccc12 was read as Wnt bcat act inactive, PAX8 inh HTS 61, EWS-Fli block inactive, MITF act inactive and MITF TRPM1 inh inactive.
For Cc1cc(OCC(=O)N(C)Cc2ccccc2)ccc1Br the results were Wnt bcat act inactive, PAX8 inh HTS inactive, esBAF inh 43, EWS-Fli block inactive, MITF act inactive and MITF TRPM1 inh inactive.
For Cc1cccc(/C=C\c2nc3ccccc3c(=O)[nH]2)c1 the results were Wnt bcat act inactive, PAX8 inh HTS inactive, EWS-Fli block inactive, MITF act inactive and MITF TRPM1 inh inactive.
For COc1cccc(C#Cc2ccc([C@H]3[C@H](CO)N4C(=O)CN(C(=O)Cc5cccnc5)C[C@@H]34)cc2)c1 the results were EWS-Fli block inactive.
For Cc1cccc2sc(N(CCCN(C)C)C(=O)c3ccc(S(=O)(=O)N4CCc5ccccc5C4)cc3)nc12 the results were Wnt bcat act inactive, PAX8 inh HTS inactive, esBAF inh inactive, MITF act inactive and MITF TRPM1 inh inactive.
For Cc1cc(C)c2sc(N(CCCN(C)C)C(=O)c3ccc(S(=O)(=O)N4CCc5ccccc5C4)cc3)nc2c1 the results were esBAF inh inactive, MITF act inactive and MITF TRPM1 inh 89.2.
Screening CCCCc1ccc(Nc2ncnc3nc[nH]c23)cc1 returned Wnt bcat act inactive, PAX8 inh HTS inactive, esBAF inh inactive, EWS-Fli block inactive, MITF act 104.9 and MITF TRPM1 inh inactive.
Screening COc1ccc(-n2c(-c3ccccc3)c[n+]3c2CCC3)cc1 returned Wnt bcat act inactive, PAX8 inh HTS inactive, esBAF inh inactive, EWS-Fli block inactive, MITF act inactive and MITF TRPM1 inh inactive.
Screening C[C@@H]1CN([C@H](C)CO)C(=O)c2cccc(N(C)C)c2O[C@H]1CN(C)S(C)(=O)=O returned PAX8 inh HTS inactive, esBAF inh inactive and EWS-Fli block inactive.
Screening Cc1noc(C)c1NC(=O)Nc1ccc2c(c1)CC(=O)N([C@H](C)CO)C[C@H](C)[C@@H](CN(C)Cc1ccccc1)O2 returned PAX8 inh HTS inactive, esBAF inh inactive and EWS-Fli block inactive.
Screening Clc1ccccc1-c1csc(Nc2cccnc2)n1 returned Wnt bcat act inactive, PAX8 inh HTS inactive, esBAF inh 63.1, EWS-Fli block inactive, MITF act inactive and MITF TRPM1 inh inactive.
For O=C(NC(=S)NCc1ccc(F)cc1)c1ccccc1 the results were MITF act inactive and MITF TRPM1 inh inactive.
For CC(C)NC(=O)N(C)C[C@@H]1Oc2c(NC(=O)C3CCOCC3)cccc2C(=O)N([C@H](C)CO)C[C@@H]1C the results were PAX8 inh HTS inactive, esBAF inh inactive and EWS-Fli block inactive.
`COc1cc2c(cc1OC)CN(c1ccc(C(F)(F)F)cn1)CC2` gave Wnt bcat act inactive, PAX8 inh HTS inactive, esBAF inh 41.4, MITF act inactive and MITF TRPM1 inh inactive.
C[C@@H]1CCCCO[C@H](CN(C)CC2CCCCC2)[C@H](C)CN([C@@H](C)CO)C(=O)c2cc(NS(=O)(=O)c3ccc(F)cc3)ccc2O1 was read as PAX8 inh HTS inactive, esBAF inh inactive and EWS-Fli block 67.
For O=C(O)c1cc(-c2ccc(-c3c(-c4ccc5c(c4)OCO5)noc3-c3ccsc3)cc2)nc2ccccc12 the results were Wnt bcat act inactive, PAX8 inh HTS inactive, esBAF inh 68, EWS-Fli block inactive, MITF act 97 and MITF TRPM1 inh inactive.
Cc1[nH][nH]c(=O)c1C(c1c(C)[nH][nH]c1=O)c1cn(Cc2ccc(F)cc2)c2ccccc12 was read as MITF act inactive and MITF TRPM1 inh inactive.
`CC(C)Cc1nc2oc3c(Cl)ncnc3c2c2c1CCC2` gave Wnt bcat act inactive, EWS-Fli block 58, MITF act inactive and MITF TRPM1 inh inconclusive.
For Cc1ccc(/C=C2/CCc3c([nH]c4ccccc34)C2=O)cc1 the results were Wnt bcat act 54, PAX8 inh HTS inactive, esBAF inh inactive, MITF act 100 and MITF TRPM1 inh inactive.
O=[N+]([O-])c1ccc(N=Nc2c(O)[nH]c3ccc(F)cc23)cc1 was read as Wnt bcat act inactive, PAX8 inh HTS inactive, esBAF inh 73, EWS-Fli block inactive, MITF act inactive and MITF TRPM1 inh inactive.
`O=C(c1cc(-c2ccc(F)cc2)on1)N1CCCC1` gave esBAF inh inactive, MITF act inactive and MITF TRPM1 inh inactive.
COc1cccc(S(=O)(=O)N2CC[C@@H]3[C@H](CO)Nc4ccc(C5=CCCCC5)cc4[C@@H]32)c1 was read as PAX8 inh HTS 91, esBAF inh inactive and EWS-Fli block inactive.
For COC(=O)C[C@H]1C[C@@H]2c3cc(NC(=O)Nc4ccc(OC)cc4)ccc3O[C@@H]2[C@@H](CO)O1 the results were PAX8 inh HTS inactive, esBAF inh inactive and EWS-Fli block inactive.
Screening Cc1ccc2nc(-c3cccc(Br)c3)c(Cc3ccccn3)n2c1 returned Wnt bcat act inactive, PAX8 inh HTS inactive, esBAF inh 48 and EWS-Fli block inactive.
`Cc1ccccc1S(=O)(=O)N1C[C@@H](O)COC[C@@H]2O[C@H](CC(=O)NCCc3ccccc3)CC[C@H]21` gave PAX8 inh HTS inactive, esBAF inh inactive and EWS-Fli block inactive.
Screening COc1ccc(S(=O)(=O)N[C@@H]2C=C[C@@H](CC(=O)N3CCC(Cc4ccccc4)CC3)O[C@H]2CO)cc1 returned PAX8 inh HTS inactive, esBAF inh inactive and EWS-Fli block inactive.

Screening results from PubChem.
